# Active and inactive are the calls of the source. The calls were made as follows: active = hit-call score of the fitted dose curve at least 0.9, where 1 is the maximum; inactive = score below 0.9.
# Legend:
# [1] = read-out: Collagen IV, COL4A1 (gene 1282); experiment: BSK_MyoF_CollagenIV: BioMAP Diversity Plus: MyoF Assay for Collagen IV Biomarker Activity (AID 2284247); settings: primary human lung fibroblasts
# Summary of the method: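 Human lung fibroblast system, 24 h chemical exposure. Endpoint: Collagen IV by ELISA, upward fit vs DMSO.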
# [2] = read-out: Plasminogen activator inhibitor-1 (PAI1), SERPINE1 (gene 5054); experiment: BSK_MyoF_PAI1: BioMAP Diversity Plus: MyoF Assay for Plasminogen activator inhibitor-1 (PAI1) Biomarker Activity (AID 2284256); settings: primary human lung fibroblasts;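 as to outcome: PAI-1 protein level measured by ELISA in fibroblast cultures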
# Summary of the method: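 Primary human lung fibroblasts are dosed and incubated 24 h. PAI-1 is then measured by ELISA, while parallel cultures undergo SRB staining for overt cytotoxicity. Increases over DMSO define activity.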
# [3] = read-out: Interleukin-8 (IL8), CXCL8 (gene 3576); experiment: BSK_MyoF_IL8: BioMAP Diversity Plus: MyoF Assay for Interleukin-8 (IL8) Biomarker Activity (AID 2284261); settings: primary human lung fibroblasts
# Summary of the method: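 IL-8 levels were measured by ELISA in human lung fibroblasts harvested 24 h after compound addition. Responses were analysed as gain of signal over the DMSO baseline.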
# Decorin, DCN (gene 1634) = experiment: BSK_MyoF_Decorin: BioMAP Diversity Plus: MyoF Assay for Decorin Biomarker Activity (AID 2284265); settings: primary human lung fibroblasts
# Summary of the method: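 Compound is added to lung fibroblast cultures; cells incubate 24 h; decorin is then measured by ELISA; the response is analysed upward against DMSO controls.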
# [4] = read-out: Monokine induced gamma interferon (MIG), CXCL9 (gene 4283); experiment: BSK_KF3CT_MIG: BioMAP Diversity Plus: KF3CT Assay for Monokine induced gamma interferon (MIG) Biomarker Activity (AID 2284248); settings: primary human keratinocytes with fibroblasts
# Summary of the method: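 KF3CT system: keratinocyte/fibroblast co-culture, 24 h post-dose, MIG by ELISA; activity vs DMSO, positive fitting direction.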
# [5] = read-out: Vascular cell adhesion molecule 1 (VCAM1), VCAM1 (gene 7412); experiment: BSK_BF4T_VCAM1: BioMAP Diversity Plus: BF4T Assay for Vascular cell adhesion molecule 1 (VCAM1) Biomarker Activity (AID 2284249); settings: primary human bronchial epithelial cells with fibroblasts
# Summary of the method: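 Cell-surface VCAM-1 quantified by ELISA after 24 h chemical exposure of human bronchial epithelial/dermal fibroblast co-cultures, with SRB staining in parallel wells for cytotoxicity; DMSO baseline, positive-direction fitting.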
# [6] = read-out: Collagen I, COL1A1 (gene 1277); experiment: BSK_hDFCGF_CollagenI: BioMAP Diversity Plus: hDFCGF Assay for Collagen I Biomarker Activity (AID 2284250); settings: primary human foreskin fibroblasts
# Summary of the method: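 Collagen I ELISA, primary human foreskin fibroblasts, 24 h chemical exposure, DMSO = negative control/baseline, positive fitting direction.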
# [7] = read-out: Interferon-inducible T-cell alpha chemoattractant (ITAC), CXCL11 (gene 6373); experiment: BSK_hDFCGF_ITAC: BioMAP Diversity Plus: hDFCGF Assay for Interferon-inducible T-cell alpha chemoattractant (ITAC) Biomarker Activity (AID 2284251); settings: primary human foreskin fibroblasts
# Summary of the method: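 Chemical dosing of primary human foreskin fibroblast cultures preceded ELISA measurement of I-TAC at 24 h. Response was analysed in the positive direction using DMSO as baseline, while parallel SRB staining measured cytotoxicity.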
# [8] = read-out: Plasminogen activator inhibitor-1 (PAI1), SERPINE1 (gene 5054); experiment: BSK_KF3CT_PAI1: BioMAP Diversity Plus: KF3CT Assay for Plasminogen activator inhibitor-1 (PAI1) Biomarker Activity (AID 2284252); settings: primary human keratinocytes with fibroblasts
# Summary of the method: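 Cells (human keratinocytes co-cultured with foreskin fibroblasts) are exposed to test chemical for 24 h. PAI-1 is then measured by ELISA and analysed for signal gain against DMSO.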
# [9] = read-out: Monocyte Chemoattractant Protein-1 (MCP1), CCL2 (gene 6347); experiment: BSK_IMphg_MCP1: BioMAP Diversity Plus: IMphg Assay for Monocyte Chemoattractant Protein-1 (MCP1) Biomarker Activity (AID 2284253); settings: primary human endothelial cells with macrophages
# Summary of the method: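 ELISA readout of MCP-1 at 24 hours in IMphg co-cultures of venular endothelial cells and macrophages, normalised to DMSO; parallel cultures stained with sulforhodamine B for overt cytotoxicity.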
# [10] = read-out: Interleukin-8 (IL8), CXCL8 (gene 3576); experiment: BSK_KF3CT_IL8: BioMAP Diversity Plus: KF3CT Assay for Interleukin-8 (IL8) Biomarker Activity (AID 2284254); settings: primary human keratinocytes with fibroblasts
# Summary of the method: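 Chemicals were added to co-cultured human keratinocytes and foreskin fibroblasts, incubated 24 h, then IL-8 was quantified by ELISA. Cytotoxicity was tracked by sulforhodamine B total-protein staining in parallel cultures.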
# [11] = read-out: Macrophage Inflammatory Protein-1 Alpha (MIP1a), CCL3 (gene 6348); experiment: BSK_IMphg_MIP1a: BioMAP Diversity Plus: IMphg Assay for Macrophage Inflammatory Protein-1 Alpha (MIP1a) Biomarker Activity (AID 2284255); settings: primary human endothelial cells with macrophages
# Summary of the method: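 MIP-1a protein levels were quantified by ELISA after 24 h treatment of human endothelial cell–macrophage co-cultures, compared with DMSO. Parallel cultures were fixed with TCA and stained with 0.1% SRB to gauge overt cytotoxicity.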
# CD69, CD69 (gene 969) = experiment: BSK_IMphg_CD69: BioMAP Diversity Plus: IMphg Assay for CD69 Biomarker Activity (AID 2284257); settings: primary human endothelial cells with macrophages
# Summary of the method: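 Readout is ELISA for CD69 in primary human venular endothelial cell/macrophage co-culture, taken at 24 h post-dosing. SRB staining of parallel cultures gauged overt cytotoxicity; signal increase versus DMSO defined activity.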
# [12] = read-out: Eotaxin 3, CCL26 (gene 10344); experiment: BSK_BF4T_Eotaxin3: BioMAP Diversity Plus: BF4T Assay for Eotaxin 3 Biomarker Activity (AID 2284258); settings: primary human bronchial epithelial cells with fibroblasts
# Summary of the method: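 ELISA measurement of Eotaxin-3 after 24 h chemical exposure in a bronchial epithelial/dermal fibroblast co-culture, with DMSO as baseline. Parallel SRB staining (0.1% SRB after 10% TCA fixation, 560 nm) flagged overt cytotoxicity.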
# [13] = read-out: Monocyte Chemoattractant Protein-1 (MCP1), CCL2 (gene 6347); experiment: BSK_BF4T_MCP1: BioMAP Diversity Plus: BF4T Assay for Monocyte Chemoattractant Protein-1 (MCP1) Biomarker Activity (AID 2284259); settings: primary human bronchial epithelial cells with fibroblasts
# Summary of the method: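 MCP-1 ELISA readout taken 24 h after dosing in the BF4T system (bronchial epithelial cells plus dermal fibroblasts). Parallel SRB total-protein staining flagged cytotoxicity; DMSO served as baseline, positive fitting direction.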
# [14] = read-out: Intercellular Adhesion Molecule 1 (ICAM1), ICAM1 (gene 3383); experiment: BSK_BF4T_ICAM1: BioMAP Diversity Plus: BF4T Assay for Intercellular Adhesion Molecule 1 (ICAM1) Biomarker Activity (AID 2284260); settings: primary human bronchial epithelial cells with fibroblasts
# Summary of the method: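 ICAM-1 levels measured by ELISA after 24 h chemical treatment of bronchial epithelial cell/dermal fibroblast co-cultures, read against DMSO baseline. Overt cytotoxicity checked in parallel cultures by sulforhodamine B staining.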
# CD90, THY1 (gene 7070) = experiment: BSK_BF4T_CD90: BioMAP Diversity Plus: BF4T Assay for CD90 Biomarker Activity (AID 2284262); settings: primary human bronchial epithelial cells with fibroblasts
# Summary of the method: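 CD90 levels by ELISA after 24 h treatment of human bronchial epithelial cell/dermal fibroblast cultures, analysed versus DMSO. Overt cytotoxicity checked in parallel cultures by sulforhodamine B staining.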
# [15] = read-out: Interleukin-8 (IL8), CXCL8 (gene 3576); experiment: BSK_BF4T_IL8: BioMAP Diversity Plus: BF4T Assay for Interleukin-8 (IL8) Biomarker Activity (AID 2284263); settings: primary human bronchial epithelial cells with fibroblasts
# Summary of the method: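 Human bronchial epithelial cells with dermal fibroblasts co-culture; IL-8 measured by ELISA 24 hours after dosing, fitted vs DMSO. Cytotoxicity tracked in parallel cultures by SRB total-protein staining.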
# [16] = read-out: Interleukin-1 alpha (IL1a), IL1A (gene 3552); experiment: BSK_BF4T_IL1a: BioMAP Diversity Plus: BF4T Assay for Interleukin-1 alpha (IL1a) Biomarker Activity (AID 2284264); settings: primary human bronchial epithelial cells with fibroblasts
# Summary of the method: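 ELISA read-out of IL-1α from bronchial epithelial cell/dermal fibroblast co-cultures 24 h after compound addition. Increases scored against DMSO negative control. Cytotoxicity monitored by sulforhodamine B staining of parallel cultures.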
# KRT18 (gene 3875) = experiment: BSK_BF4T_Keratin818: BioMAP Diversity Plus: BF4T Assay for Keratin 818 Biomarker Activity (AID 2284266); settings: primary human bronchial epithelial cells with fibroblasts
# Summary of the method: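 Keratin 8/18 levels quantified by ELISA after 24 h chemical treatment of bronchial epithelial cell/dermal fibroblast co-cultures, fitted in positive direction relative to DMSO. Parallel SRB staining tracks overt cytotoxicity.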
smiles,measurement,setting,value
CC(c1cc(C(C)(C)C)cc(C(C)(C)C)c1O)c1cc(C(C)(C)C)cc(C(C)(C)C)c1O,outcome,[1],inactive
same,outcome,[2],inactive
same,outcome,[3],inactive
same,outcome,"Decorin, DCN (gene 1634)",inactive
CC(C)[N+](C)(CCOC(=O)C1c2ccccc2Oc2ccccc21)C(C)C,outcome,[1],inactive
same,AC50,[2],0.0398 µM (active)
same,outcome,[3],inactive
same,outcome,"Decorin, DCN (gene 1634)",inactive
COc1ccc(C(=O)c2ccccc2)c(O)c1,outcome,[1],inactive
same,outcome,[2],inactive
same,outcome,[3],inactive
same,outcome,"Decorin, DCN (gene 1634)",inactive
O=C(O)C(F)(F)C(F)(F)C(F)(F)C(F)(F)C(=O)O,outcome,[1],inactive
same,outcome,[4],inactive
same,outcome,[5],inactive
same,outcome,[6],inactive
same,outcome,[7],inactive
same,outcome,[8],inactive
same,outcome,[9],inactive
same,outcome,[10],inactive
same,outcome,[11],inactive
same,outcome,[2],inactive
same,outcome,"CD69, CD69 (gene 969)",inactive
same,outcome,[12],inactive
same,outcome,[13],inactive
same,outcome,[14],inactive
same,outcome,[3],inactive
same,outcome,"CD90, THY1 (gene 7070)",inactive
same,outcome,[15],inactive
same,outcome,[16],inactive
same,outcome,"Decorin, DCN (gene 1634)",inactive
same,outcome,KRT18 (gene 3875),inactive
C=CC(=O)OCCCCCCCC(C)C,outcome,[1],inactive
same,outcome,[2],inactive
same,outcome,[3],inactive
same,outcome,"Decorin, DCN (gene 1634)",inactive
CCc1cccc(C)c1N(C(=O)CS(=O)(=O)O)C(C)COC (stereo not given),outcome,[1],inactive
same,outcome,[2],inactive
same,outcome,[3],inactive
same,outcome,"Decorin, DCN (gene 1634)",inactive
CC1(C)CC(O)CC(C)(C)N1[O],outcome,[1],inactive
same,outcome,[2],inactive
same,outcome,[3],inactive
same,outcome,"Decorin, DCN (gene 1634)",inactive
CCC1(C)C(=O)N(Cl)C(=O)N1Cl (stereo not given),outcome,[1],inactive
same,outcome,[2],inactive
same,outcome,[3],inactive
same,outcome,"Decorin, DCN (gene 1634)",inactive
CC/C=C\C/C=C\C/C=C\CCCCCCCC(=O)OC,AC50,[1],20 µM (active)
same,AC50,[2],13.7 µM (active)
same,AC50,[3],20 µM (active)
same,outcome,"Decorin, DCN (gene 1634)",inactive
CC(C)c1cccc(C(C)C)c1N,outcome,[1],inactive
same,outcome,[2],inactive
same,outcome,[3],inactive
same,outcome,"Decorin, DCN (gene 1634)",inactive
CCCCCCCCCCCC(C)=O,outcome,[1],inactive
same,outcome,[2],inactive
same,outcome,[3],inactive
same,outcome,"Decorin, DCN (gene 1634)",inactive
CCCCCCOC(=O)CCCCC(=O)OCCCCCC,outcome,[1],inactive
same,outcome,[2],inactive
same,outcome,[3],inactive
same,outcome,"Decorin, DCN (gene 1634)",inactive
CCCC(C)C(=O)OCC (stereo not given),outcome,[4],inactive
same,outcome,[6],inactive
same,outcome,[7],inactive
same,outcome,[8],inactive
same,outcome,[10],inactive
CC=C(C)C=CC=C(C)C,AC50,[1],0.016 µM (active)
same,AC50,[2],0.016 µM (active)
same,outcome,[3],inactive
same,outcome,"Decorin, DCN (gene 1634)",inactive
Cc1c(O)cccc1O,outcome,[1],inactive
same,outcome,[2],inactive
same,outcome,[3],inactive
same,outcome,"Decorin, DCN (gene 1634)",inactive
O=C(Oc1ccccc1)c1ccccc1C(=O)Oc1ccccc1,outcome,[1],inactive
same,outcome,[2],inactive
same,outcome,[3],inactive
same,outcome,"Decorin, DCN (gene 1634)",inactive
C=CC(=O)NCOCCCC,outcome,[1],inactive
same,outcome,[2],inactive
same,outcome,[3],inactive
same,outcome,"Decorin, DCN (gene 1634)",inactive

# Source: PubChem BioAssay (EPA / NIEHS)
